Measured values reported in PubChem BioAssay.
Active and inactive are the calls of the source.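 How the source made its calls: active means compounds that lower viability of the colon cancer cells in the luminescence readout, with no numeric limit stated; inactive means the rest.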

Assay: CellTiter-Glo luminescent readout of SW480 viability loss, NPC library primary (AID 1117343)
Conditions: CellTiter-Glo luminescence; at 20 µM (top of the series) unless noted

| Structure (SMILES) | viability decrease (inhibition) |
| --- | --- |
| CC(C)(C)c1ccc(C(O)CCCN2CCC(C(O)(c3ccccc3)c3ccccc3)CC2)cc1 (stereo not given) | 142% (active) |
| O=C(NCC1CCCCN1)c1cc(OCC(F)(F)F)ccc1OCC(F)(F)F (stereo not given) | 1.6% (inactive) |
| O=C(O)COCCN1CCN(C(c2ccccc2)c2ccc(Cl)cc2)CC1 (stereo not given) | -6.6% (inactive) |
| CC(C)c1c(C(=O)Nc2ccccc2)c(-c2ccccc2)c(-c2ccc(F)cc2)n1CC[C@@H](O)C[C@@H](O)CC(=O)O | 96.3% (active) |
| Cc1ccc(/C(=C\CN2CCCC2)c2ccccn2)cc1 | 6.5% (active) |
| CC(C)(C)CC(C)(C)c1ccc(OCCOCC[N+](C)(C)Cc2ccccc2)cc1 | 145% (active) |
| Clc1ccccc1CN1CCc2sccc2C1 | 70.5% (active) |
| C[N+]1(C)CCC(OC(=O)C(O)(c2ccccc2)C2CCCC2)C1 (stereo not given) | -15.2% (inactive) |
| CN1[C@@H]2CC(OC(=O)[C@H](CO)c3ccccc3)C[C@H]1[C@@H]1O[C@@H]12 (stereo not given in full) | -5.7% (inactive) |
| CC(C)(C(=O)O)c1ccc(C(O)CCCN2CCC(C(O)(c3ccccc3)c3ccccc3)CC2)cc1 (stereo not given) | 33.1% (inactive) |
| CC(C)n1c(/C=C/[C@@H](O)C[C@@H](O)CC(=O)O)c(-c2ccc(F)cc2)c2ccccc21 | 111% (active) |
| CN(C)C(=N)N=C(N)N | 17% (inactive) |
| O=C(O)c1cn(C2CC2)c2cc(N3CCNCC3)c(F)cc2c1=O | 12.3% (inactive) |
| COc1ccc(-c2nc3ccc(C4=NNC(=O)CC4C)cc3[nH]2)cc1 (stereo not given) | 43% (inactive) |
| O=S(=O)(c1cccc2cnccc12)N1CCCNCC1 | -4.3% (inactive) |
| CS(=O)(=O)c1ccc([C@@H](O)[C@@H](CF)NC(=O)C(Cl)Cl)cc1 | 17.1% (inactive) |
| C[C@@H](O[C@H]1OCCN(Cc2n[nH]c(=O)[nH]2)[C@H]1c1ccc(F)cc1)c1cc(C(F)(F)F)cc(C(F)(F)F)c1 | 102% (active) |
| NCCCC(O)(P(=O)(O)O)P(=O)(O)O | -1.7% (inactive) |
| CC1(C)[C@H](C(=O)O)N2C(=O)C[C@H]2S1(=O)=O | 6.5% (inactive) |
| O=C(O)CCn1c2c(c3ccccc31)C[C@H](NS(=O)(=O)c1ccc(F)cc1)CC2 | -25.4% (inactive) |
